Experiments:
[1] = molecular target: RNA polymerase II-associated factor 1 homolog (UniProt Q8N7H5); test: cross-link between two proteins; cross-linking mass spectrometry
[2] = molecular target: Transcription elongation factor SPT6 (UniProt Q7KZ85); test: cross-link between two proteins; affinity purification or IP with mass spectrometry; cross-linking mass spectrometry

| Substance | listed as a hit [1] | listed as a hit [2] |
| --- | --- | --- |
| Transcription elongation factor SPT6, Q7KZ85 | yes | – |
| DNA-directed RNA polymerase II subunit RPB1, P24928 | – | yes |

Reference: article PMC12440807
